# Source: PubChem BioAssay AID651791 (National Center for Advancing Translational Sciences (NCATS), 2012)
# Inconclusive results are not listed. Calls of active or inactive are those of the source. The call rests on the fitted dose curve; in most records, active means well fitted inhibition curve with a large enough effect; inconclusive means small, poorly fitted or top-dose-only effect; inactive means no such curve, though single readings can be large or run the other way.
# Test: InCell qHTS Assay for Inhibitors of the mTORC1 Signaling Pathway in MEF (Tsc2-/-, p53-/-) Cells: Hit Validation; further: nearly all actives have a fitted effect of over 75% in size
# Details: phospho-rpS6 immunofluorescence, 24 h; activity change, negative = inhibition: at 38.3 µM (top of the series)
# Source text: The mammalian target of rapamycin (mTOR) is an intracellular serine/threonine kinase Aberrant regulation of mTOR signaling plays a causative role in a number of human diseases, including cancer, benign tumors such as lymphangioleiomyomatosis (LAM) and Tuberous Sclerosis Complex (TSC), and metabolic diseases such as diabetes and obesity. This project aims to identify inhibitors of ribosomal protein S6 (rpS6) phosphorylation. The phosphorylation of rpS6 is a key event downstream of mTOR activation. The assay uses a phospho-specific antibody of phospho-rpS6 to detect inhibitors of mTOR activation. Mutations in the Tsc1 and Tsc2 genes are the underlying genetic lesions responsible for TSC, causing constitutive activation of the mTORC1 pathway and leading to profound effects on cell metabolism. Aberrant metabolism in cancer has recently received significant attention as a target to develop therapeutic agents in the treatment of cancer.1 As Tsc2-/- cells have lost the ability to respond to energy and growth factor deprivation, these cells are unable to properly down regulate cellular biosynthetic processes in response to metabolic stress, and are thus extremely sensitive to glucose deprivation-induced death.2 A central goal of this project is to explore the unique cell survival and metabolic properties of cells with Tsc1 or Tsc2 by screening for compounds that selectively target the Tsc2-/- MEFs by screening both Tsc2-/- and WT MEF cell lines. We hope to better understand these aspects of TSC physiology in order to exploit them for therapeutic benefit. NIH Molecular Libraries Probe Production Centers Network [MLPCN] NIH Chemical Genomics Center [NCGC] MLPCN Grant: NS059428 Assay Submitter (PI): Blenis, John; Harvard University
# For quantitative high throughput analysis of mTORC1 signaling, we developed a cell-based assay for immuno-fluorescence based detection of rpS6 phosphorylation on the Acumen Explorer that will be used a platform for the primary small molecule screen. Mouse embryonic fibroblasts (MEFs) are cultured in 1536-well plates using DMEM + 10% FBS. Twenty-four hrs after plating, test compounds (solubilized in DMSO) are delivered and incubated with the cells for 24 hrs at 37 degree Celsius. Following the incubation, media with compound is aspirated and the cells are fixed in 4% paraformaldehyde (PFA) containing PBS + 0.2% TX-100. Next, PFA is aspirated, cells are washed two times with PBS plus 0.2% TX-100 and the cells are blocked for 1 hr at room temperature (blocking buffer: LiCOR Blocking Buffer plus 0.2% TX-100). This is followed by aspiration and staining with Alexa-488 conjugated-phospho-rpS6 Ser235/236 antibody for 2 hours at room temperature (Cell Signaling Technology # 4803, 1:50 dilution in blocking buffer). Cells are washed two times with PBS plus 0.2% TX-100, and stained with 10 uM propidium iodide (PI) for 20-25 minutes for cell number measurement (1:500 dilution of Hoescht staining is also added for IN Cell imaging). The plates are scanned on the Acumen Explorer laser scanning instrument (TTP Labtech) using the 488nm laser for simultaneous excitation of the Alexa-488 and PI. The fluorescence emission from the Alexa-488 conjugated rpS6 phospho-235/236 antibody staining is selected using a […] band pass filter. Fluorescence emission from the PI stain is selected using a 575-640 nm band pass filter. The normalized phospho-S6 staining is calculated as the ratio of the integrated Alexa 488 intensity divided by the integrated PI intensity for the single concentration rapamycin control (7.5 nM) and DMSO columns. […] Inhibition of the pathway is defined based on the normalized phospho-S6 intensity in rapamycin treated cells. […]
# Potency means the concentration at half of the fitted maximal effect.
Compound,"activity change, negative = inhibition",Potency
Cc1cccc(N2CCN(C(=O)c3ccc(CS(=O)c4cccc(Cl)c4)o3)CC2)c1C (stereo not given),-17.3%,–
Cc1c(Cl)cccc1NC(=O)c1oc2ccc(S(=O)(=O)N3CCC4(CC3)OCCO4)cc2c1C,-22.5%,–
CCc1ccc(NC(=O)CSc2nccn2C2CCCC2)cc1,-100%,–
COc1ccc2nc(NC(=O)c3nc(S(=O)(=O)Cc4ccccc4F)ncc3Cl)sc2c1,–,2.33 µM (active)
CCS(=O)(=O)c1ncc(Cl)c(C(=O)N(Cc2ccccc2)Cc2ccco2)n1,–,3.69 µM (active)
Cc1ccc(-c2noc(CCC(=O)N(C)c3ccccc3F)n2)cc1,-100%,–
COc1ccc(Cn2c(C(=O)O)c(CNCc3ccccc3F)c3ccc(OC)cc32)cc1,-100%,–
CC(C)OCc1cc(CN2CCN(c3cccc(C(F)(F)F)c3)CC2)c(O)c2ncccc12,-100%,–
Cn1nc(-c2ccc(OCC(=O)Nc3ccccc3)cc2)c2ccccc2c1=O,-100%,–
COc1ccc2nc(NC(=O)c3nc(S(=O)(=O)Cc4ccccc4)ncc3Cl)sc2c1,–,1.65 µM (active)
O=C(CCCn1c(=O)c2ccccc2n(Cc2cccc(Cl)c2)c1=O)NCCc1ccc(Cl)cc1,-100%,–
CC(C)(C)c1ccc(S(=O)(=O)N2CCC(c3ccncc3)CC2)cc1,-29.8%,–
CC(C)c1ccc(NS(=O)(=O)c2ccc3nc(-c4ccccc4)[nH]c3c2)cc1,-100%,–
COc1cc(OC)cc(C(=O)NCc2ccc3c(c2)CCN3C(=O)c2ccccc2)c1,-100%,–
CCOc1cc(CNc2ccc(O)cc2)cc(Cl)c1OCc1ccccc1,-100%,–
CCOC(=O)c1ccc2ncc(C(=O)OCC)c(NCCc3ccc(OC)c(OC)c3)c2c1,-100%,–
Cc1ccccc1Oc1nc2ccccn2c(=O)c1/C=C(\C#N)c1nc2ccccc2[nH]1,-100%,–
CC(C)Oc1ccc(CNC(=O)c2ccc3nc(SCc4ccc(F)cc4)n(C)c3c2)cc1,-100%,–
COc1cc2nc(Nc3ccc(C)c(C)c3)nc(N)c2cc1OC,-100%,–
COc1ccc(-c2nc(CCNC(=O)c3c(F)cccc3Cl)cs2)cc1,-100%,–

Compound,"activity change, negative = inhibition",Potency
COc1ccc(S(=O)(=O)NCCc2sc3nc(-c4ccc(C)cc4)nn3c2C)cc1F,-100%,–
Cc1ccc(N(CC(O)Cn2c3ccccc3c3ccccc32)S(=O)(=O)c2ccc(F)cc2)cc1 (stereo not given),-64.5%,–
CCOC(=O)c1c(NC(=O)COc2ccc(OC)cc2)sc(C(=O)N(CC)CC)c1C,-100%,–
Cc1cc(NC(=O)c2ccco2)cc(-c2nc3cc(Cl)ccc3o2)c1O,-4.63%,–
CCCN(c1ccccc1CC)S(=O)(=O)c1ccc2c(c1)CC(C)N2C(=O)C1CC1 (stereo not given),-100%,–
Cc1ccc2c(c1)C(=O)C(=O)N2Cc1ccc(OC(C)C)cc1,-16.8%,–
COc1cc(-c2ccno2)ccc1S(=O)(=O)N1CCN(c2cc(C)ccc2C)CC1,-100%,–
CCC1CCc2nc3sc(C(=O)Nc4cccc(F)c4)c(N)c3cc2C1 (stereo not given),-100%,–
COc1ccc(OCC(=O)NCc2ccc3c(c2)CCN3C(=O)c2cccc(C)c2)cc1,-100%,–
COc1ccc(S(=O)(=O)Nc2ccc3oc4c(c3c2)CCCC4)cc1,-100%,–
COc1cc(NC(=O)CSc2ccc(-c3ccccn3)nn2)cc(OC)c1,-100%,–
Cc1ccccc1OCc1ccc(-c2nc(C#N)c(NCCCN(C)C)o2)o1,-100%,–
Cc1ccccc1NC(=O)c1sc2nc3c(cc2c1N)CCCC3,-100%,–
CCCCOc1ccccc1C1CC(=O)Nc2ccc3ccccc3c21 (stereo not given),-100%,–
CCOC(=O)N1CCN(Cc2nc3cc(NC(=O)c4ccc([N+](=O)[O-])cc4)ccc3n2C(C)C)CC1,-100%,–
COc1cccc(-n2c(-c3ccc(C)cc3)cc3c2CC(C)(C)CC3=O)c1,-6.41%,–
CC(C)CCNc1nc(Nc2ccccc2)c2cnn(C)c2n1,-100%,–
CCOC(=O)N1CCN(Cc2nc3cc(NC(C)=O)ccc3n2C(C)C)CC1,-100%,–
O=C(Nc1ccc(Cl)c(C(F)(F)F)c1)c1ccc2c(c1)CCN2S(=O)(=O)c1ccccc1,-100%,–
CCOc1ccccc1NC(=O)Cn1c(=O)n(CCC(=O)NCc2ccc3c(c2)OCO3)c(=O)c2ccccc21,-100%,–
